# In PubChem BioAssay (NCATS):
# Results filed as inconclusive are left out. Entries that show only a call come without a potency. Active and inactive are the calls of the source. Calls come from the whole dose curve; as a rule, active = well fitted curve in the direction sought with a large enough effect; inconclusive = small, poorly fitted or top-dose-only effect, or another doubt; inactive = no such curve, though single readings can be large; an effect the other way counts as inactive or inconclusive.
# Tests used:
# [1] = Quantitative High-Throughput drug screen in 47 multiple myeloma cell lines against the NCATS MIPE library collection: JIM3_ECACC cell viability assay (AID 1918963; note: nearly all actives have a fitted effect of over 35% in size)
# Method in brief: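 qHTS of the MIPE 4.0 collection: 500 myeloma cells/well, 48 h drug exposure at 37C in 5% CO2, then CellTiter-Glo for 5 min at room temperature before luminescence reading.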
# [2] = Quantitative High-Throughput drug screen in 47 multiple myeloma cell lines against the NCATS MIPE library collection: JIM1_ECACC cell viability assay (AID 1918964)
# Method in brief: (§1)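 CellTiter-Glo ATP luminescence gave viability after 48 h compound treatment at 37C of 500 multiple myeloma cells per well. Normalisation used DMSO-only wells as 100% and media-only wells as 0% viability; primary qHTS of approved and investigational drugs.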
# [3] = Quantitative High-Throughput drug screen in 47 multiple myeloma cell lines against the NCATS MIPE library collection: INA6_PLB cell viability assay (AID 1918965; note: nearly all actives have a fitted effect of over 55% in size)
# Method in brief: (§2)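 Luminescent ATP measurement with CellTiter-Glo gives viability, scaled between DMSO-only wells (100%) and media-only wells (0%). Cells, 500 per well, faced library compounds for 48 hours at 37C.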
# [4] = Quantitative High-Throughput drug screen in 47 multiple myeloma cell lines against the NCATS MIPE library collection: JJN3_DSMZ cell viability assay (AID 1918966; note: nearly all actives have a fitted effect of over 50% in size)
# Method in brief: as §1
# [5] = Quantitative High-Throughput drug screen in 47 multiple myeloma cell lines against the NCATS MIPE library collection: Karpas25_ECACC cell viability assay (AID 1918968; note: nearly all actives have a fitted effect of over 35% in size)
# Method in brief: as §1
# [6] = Quantitative High-Throughput drug screen in 47 multiple myeloma cell lines against the NCATS MIPE library collection: KMS27_JCRB cell viability assay (AID 1918970); note: nearly all actives have a fitted effect of over 30% in size
# Method in brief: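 Myeloma cells (500 per well) were exposed to MIPE 4.0 compounds for 48 h at 37 °C, 5% CO2; viability was read as ATP luminescence with CellTiter-Glo, normalized to DMSO-only (100%) and media-only (0%) wells.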
# [7] = Quantitative High-Throughput drug screen in 47 multiple myeloma cell lines against the NCATS MIPE library collection: KMS12BM_JCRB cell viability assay (AID 1918971); note: nearly all actives have a fitted effect of over 35% in size
# Method in brief: (§3)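 Myeloma cell lines, 500 cells per well, exposed to MIPE 4.0 library compounds for 48 h at 37C, 5% CO2. Viability from ATP by CellTiter-Glo luminescence; normalised to DMSO (100%) and media-only (0%) wells.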
# [8] = Quantitative High-Throughput drug screen in 47 multiple myeloma cell lines against the NCATS MIPE library collection: KMS26_JCRB cell viability assay (AID 1918975); note: nearly all actives have a fitted effect of over 45% in size
# Method in brief: as §3
# [9] = Quantitative High-Throughput drug screen in 47 multiple myeloma cell lines against the NCATS MIPE library collection: MOLP8_DSMZ cell viability assay (AID 1918977); note: nearly all actives have a fitted effect of over 45% in size
# Method in brief: (§4)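 qHTS format: cells plated (500/well), pin-dosed with MIPE 4.0 compounds, kept 48 h at 37 °C. Readout was CellTiter-Glo luminescence, median RLU.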
# [10] = Quantitative High-Throughput drug screen in 47 multiple myeloma cell lines against the NCATS MIPE library collection: NCIH929_DSMZ cell viability assay (AID 1918978); note: nearly all actives have a fitted effect of over 35% in size
# Method in brief: as §4
# [11] = Quantitative High-Throughput drug screen in 47 multiple myeloma cell lines against the NCATS MIPE library collection: OCIMY1_PLB cell viability assay (AID 1918979); note: nearly all actives have a fitted effect of over 35% in size
# Method in brief: as §4
# [12] = Quantitative High-Throughput drug screen in 47 multiple myeloma cell lines against the NCATS MIPE library collection: MM1S_ATCC cell viability assay (AID 1918980); note: nearly all actives have a fitted effect of over 45% in size
# Method in brief: as §4
# [13] = Quantitative High-Throughput drug screen in 47 multiple myeloma cell lines against the NCATS MIPE library collection: MM1R_ATCC cell viability assay (AID 1918981); note: nearly all actives have a fitted effect of over 35% in size
# Method in brief: as §4
# [14] = Quantitative High-Throughput drug screen in 47 multiple myeloma cell lines against the NCATS MIPE library collection: LP1_DSMZ cell viability assay (AID 1918982); note: nearly all actives have a fitted effect of over 35% in size
# Method in brief: as §4
# [15] = Quantitative High-Throughput drug screen in 47 multiple myeloma cell lines against the NCATS MIPE library collection: H1112_PLB cell viability assay (AID 1918967; note: nearly all actives have a fitted effect of over 30% in size)
# Method in brief: as §1
# [16] = Quantitative High-Throughput drug screen in 47 multiple myeloma cell lines against the NCATS MIPE library collection: KMS12PE_JCRB cell viability assay (AID 1918972); note: nearly all actives have a fitted effect of over 30% in size
# Method in brief: as §2
# [17] = Quantitative High-Throughput drug screen in 47 multiple myeloma cell lines against the NCATS MIPE library collection: KMS20_JCRB cell viability assay (AID 1918973); note: nearly all actives have a fitted effect of over 45% in size
# Method in brief: as §1
# [18] = Quantitative High-Throughput drug screen in 47 multiple myeloma cell lines against the NCATS MIPE library collection: KMS21BM_JCRB cell viability assay (AID 1918974); details: ATP luminescence, 48 h; viability: at 45.8 µM (top of the series)
# Method in brief: as §1
# [19] = Quantitative High-Throughput drug screen in 47 multiple myeloma cell lines against the NCATS MIPE library collection: MMM1_PLB cell viability assay (AID 1918976); note: nearly all actives have a fitted effect of over 35% in size
# Method in brief: as §4
# Potency is the fitted concentration of half-maximal effect.
smiles,measurement,setting,value
CC(C)C[C@H](NC(=O)[C@H](CCc1ccccc1)NC(=O)CN1CCOCC1)C(=O)N[C@@H](Cc1ccccc1)C(=O)N[C@@H](CC(C)C)C(=O)[C@@]1(C)CO1,Potency,[1],0.0235 µM (active)
same,Potency,[2],0.0074 µM (active)
same,Potency,[3],0.001 µM (active)
same,Potency,[4],0.0074 µM (active)
same,Potency,[5],0.001 µM (active)
same,Potency,[6],0.001 µM (active)
same,Potency,[7],0.0053 µM (active)
same,Potency,[8],0.0132 µM (active)
same,Potency,[9],0.0019 µM (active)
same,Potency,[10],0.001 µM (active)
same,Potency,[11],0.0093 µM (active)
same,Potency,[12],0.0023 µM (active)
same,Potency,[13],0.0037 µM (active)
same,Potency,[14],0.0093 µM (active)
O=C(NCC1CN(c2ccc(N3CCOCC3=O)cc2)C(=O)O1)c1ccc(Cl)s1 (stereo unspecified),Potency,[1],inactive
same,Potency,[7],inactive
same,Potency,[8],inactive
same,Potency,[9],inactive
same,Potency,[10],inactive
same,Potency,[11],inactive
CN1CCN(c2c(F)cc3c(=O)c(C(=O)O)cn(CCF)c3c2F)CC1,Potency,[1],inactive
same,Potency,[15],inactive
same,Potency,[5],inactive
same,Potency,[6],inactive
same,Potency,[16],inactive
same,Potency,[9],inactive
same,Potency,[10],inactive
same,Potency,[13],inactive
same,Potency,[14],inactive
O=C(O)CSCC(=O)NC1CCSC1=O (stereo unspecified),Potency,[1],inactive
same,Potency,[4],inactive
same,Potency,[5],inactive
same,Potency,[6],inactive
same,Potency,[7],inactive
same,Potency,[16],inactive
same,Potency,[8],inactive
same,Potency,[9],inactive
same,Potency,[10],inactive
same,Potency,[11],inactive
same,Potency,[12],inactive
same,Potency,[14],inactive
CCCCOc1ccc(CC(=O)NO)cc1,Potency,[15],8.33 µM (active)
same,Potency,[5],6.62 µM (active)
same,Potency,[6],33.2 µM (active)
same,Potency,[7],20.9 µM (active)
same,Potency,[16],23.5 µM (active)
same,Potency,[17],16.6 µM (active)
same,Potency,[18],14.8 µM (active)
same,Potency,[8],10.5 µM (active)
same,Potency,[19],13.2 µM (active)
same,Potency,[12],2.64 µM (active)
same,Potency,[13],8.33 µM (active)
COc1cnc(NS(=O)(=O)c2ccc(N)cc2)nc1,Potency,[1],inactive
same,Potency,[15],inactive
same,Potency,[8],inactive
same,Potency,[9],inactive
same,Potency,[11],inactive
same,Potency,[12],29.6 µM (active)
same,Potency,[13],inactive
CC(=O)[C@H]1CC[C@H]2[C@@H]3CCC4=CC(=O)CC[C@]4(C)[C@H]3CC[C@]12C,Potency,[3],16.6 µM (active)
same,Potency,[10],inactive
same,Potency,[12],3.72 µM (active)
CCCCS(=N)(=O)CCC(N)C(=O)O (stereo unspecified),Potency,[1],inactive
same,Potency,[4],inactive
same,Potency,[15],inactive
same,Potency,[5],inactive
same,Potency,[6],inactive
same,Potency,[7],inactive
same,Potency,[16],inactive
same,Potency,[8],inactive
same,Potency,[9],inactive
same,Potency,[10],inactive
same,Potency,[11],inactive
same,Potency,[12],inactive
same,Potency,[13],inactive
same,Potency,[14],inactive
CO[C@@H]1[C@@H](OC(N)=O)[C@@H](O)[C@H](Oc2ccc3c(O)c(NC(=O)c4ccc(O)c(CC=C(C)C)c4)c(=O)oc3c2C)OC1(C)C,Potency,[1],5.26 µM (active)
same,Potency,[15],inactive
same,Potency,[5],5.9 µM (active)
same,Potency,[7],2.96 µM (active)
same,Potency,[8],9.35 µM (active)
same,Potency,[11],inactive
same,Potency,[14],inactive
O=S(=O)(c1cccc2cnccc12)N1CCCNCC1,Potency,[16],inactive
same,Potency,[17],inactive
same,Potency,[11],inactive
same,Potency,[13],inactive
same,Potency,[14],inactive
Nc1nc(N)c2nc(CNc3ccc(C(=O)NC(CCC(=O)O)C(=O)O)cc3)cnc2n1 (stereo unspecified),Potency,[1],0.0418 µM (active)
same,Potency,[5],inactive
same,Potency,[8],0.0264 µM (active)
same,Potency,[9],inactive
same,Potency,[10],inactive
same,Potency,[11],inactive
same,Potency,[12],0.0132 µM (active)
same,Potency,[14],0.0296 µM (active)
CCc1c2c(nc3ccc(OC(=O)N4CCC(N5CCCCC5)CC4)cc13)-c1cc3c(c(=O)n1C2)COC(=O)[C@]3(O)CC,Potency,[3],0.469 µM (active)
same,Potency,[15],1.32 µM (active)
same,Potency,[5],2.64 µM (active)
same,Potency,[7],0.264 µM (active)
same,Potency,[16],0.526 µM (active)
same,Potency,[8],0.166 µM (active)
same,Potency,[9],0.148 µM (active)
same,Potency,[10],16.6 µM (active)
same,Potency,[12],1.32 µM (active)
same,Potency,[14],0.59 µM (active)
